Screening results from PubChem BioAssay.
LmPK inhibitor: blocks Leishmania mexicana pyruvate kinase activity | Q27686 | purified LmPK, Kinase-Glo ATP luminescence, 1 h | Potency, µM (series often up to 57.5 µM), without a hit: top-dose activity change, negative = inhibition, usual class: inhibitors | 290,000 compounds, 0.37% hits
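Purified LmPK (0.1 nM) converted ADP (0.1 mM) to ATP with PEP (0.5 mM) in imidazole buffer pH 7.2 with KCl and MgCl2, 1 h at room temperature. ATP was read by Kinase-Glo luminescence; data normalized to uninhibited and no-enzyme controls.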
Sm TGR inh: inhibitors of Schistosoma mansoni thioredoxin glutathione reductase. Q962Y6. purified TGR, DTNB reduction, TNB absorbance 405 nm. Potency, µM (series often up to 114 µM), inactives show at the highest dose activity change, negative = inhibition, most hits filed as inhibitors. 360,000 compounds, 3% hits; note: nearly all actives have a fitted effect of over 60% in size
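First, TGR (20 nM dispensed) and NADPH were mixed with compound. Second, a 15 min room-temperature incubation followed. Third, further NADPH and then DTNB were added to start the reaction. Finally, TNB absorbance was monitored kinetically.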
RE007 growth inh: less growth of the S. pombe RE007 Vpr strain; Potency, µM (highest dose often 92.2 µM), for the others: at the highest dose activity change, negative = less growth, actives largely listed as inhibitors; 360,000 compounds, 0.21% hits; S. pombe RE007 Vpr strain, BacTiter-Glo ATP luminescence, 24 h; active = well fitted falling curve with a large enough effect; inconclusive = small, poorly fitted or top-dose-only effect; inactive = no such curve, though single readings can be large or run the other way; note: nearly all actives have a fitted effect of over 50% in size
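Fission yeast RE007 carrying one integrated HIV-1 vpr copy, seeded at OD 0.01 in PMG+AL medium with 23 nL pinned compound. Grown 24 h at 30 degrees; viability read by BacTiter-Glo luminescence after 5 min.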
FBPA Giardia inh: inhibitors of Giardia lamblia fructose-1,6-bisphosphate aldolase | A8B2U2 | purified Giardia FBPA | Potency, µM (doses to about 59.6 µM), for inactives: top-dose activity, negative = inhibition, most hits filed as inhibitors | 290,000 compounds, 0.71% hits | AID 2451; note: nearly all actives have a fitted effect of over 55% in size
Target sequence (A8B2U2 whole entry, looked up): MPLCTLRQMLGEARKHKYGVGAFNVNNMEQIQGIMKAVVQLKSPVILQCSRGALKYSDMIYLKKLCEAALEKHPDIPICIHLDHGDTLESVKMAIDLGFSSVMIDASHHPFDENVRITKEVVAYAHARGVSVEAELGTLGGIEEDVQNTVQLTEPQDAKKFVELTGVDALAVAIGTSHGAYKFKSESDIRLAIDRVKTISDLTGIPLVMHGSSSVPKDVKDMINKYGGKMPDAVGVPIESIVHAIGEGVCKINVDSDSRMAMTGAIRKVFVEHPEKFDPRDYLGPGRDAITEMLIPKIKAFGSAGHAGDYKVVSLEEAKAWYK
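40 nM FBPA preincubated 10 min at RT with compound (up to 57.5 uM final), then substrate plus GAPDH/TPI/NAD/arsenate coupling and diaphorase/resazurin added. Fluorescence read after 20 min at RT, 525/598 nm.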
Tb PYK inh: T. brucei pyruvate kinase inhibition | Q57TT1 | TbPYK enzyme, Kinase-Glo Plus ATP luminescence, 45 min | Potency, µM (series often up to 76.8 µM), inactives show at the highest dose activity, negative = inhibition, most hits filed as inhibitors | 410,000 compounds, 0.12% hits | AID 624173; note: nearly all actives have a fitted effect of over 50% in size
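Luminescent Kinase-Glo Plus end-point after 45 min room-temperature reaction of T. brucei pyruvate kinase started with 130 uM ADP (final). Buffer TEA 50 mM pH 7.2 with KCl, MgCl2, BSA, Tween-20; titration-based qHTS with fitted concentration-effect curves.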
Active calls of the source: *; ? = inconclusive; / = no result given. Hits are enriched below; roughly 3.3% of the tested compounds scored in any of these assays. Unless noted, calls come from the whole dose curve; as a rule, active = well fitted curve in the direction sought with a large enough effect; inconclusive = small, poorly fitted or top-dose-only effect, or another doubt; inactive = no such curve, though single readings can be large; an effect the other way counts as inactive or inconclusive. % is set by controls: 0 for no effect and ±100 for the full control effect; potency is the fitted concentration of half-maximal effect.

SMILES	LmPK inhibitor	Sm TGR inh	RE007 growth inh	FBPA Giardia inh	Tb PYK inh
O=C(Cc1cccc(C(F)(F)F)c1)NCc1cccc(Cl)c1	-6.8%	3.2%	6.2%	0.8%	4.4%
c1ccc(-c2noc(-c3ccco3)n2)nc1	15.8µM*	1.3%	-16.1%	1.5%	-11.7%
Cc1ccc(N2C(=O)NC(=O)/C(=C\c3cnc(-c4ccccc4)nc3)C2=O)cc1	9.5%	1.58µM*	?	-9.1%	-3.8%
O=C(c1cccc(S(=O)(=O)N2CCOCC2)c1)N(Cc1ccco1)Cc1cccs1	/	-9.2%	-0.9%	/	-11.1%
CC(=O)OCC1=C(C(=O)O)N2C(=O)C(NC(=O)COc3ccc(F)cc3)C2SC1 (stereo unspecified)	/	14.1µM*	11.6%	/	-2.1%
O=c1c2ccccc2nc(-c2ccco2)n1Cc1ccccc1	?	50.1µM*	-7.5%	-3.4%	-14.3%
Cc1ccc(C(=O)O)cc1-n1c(C)ccc1-c1ccccc1	/	31.6µM*	/	/	-1.0%
COc1ccc(CN(C(=O)/C=C/c2ccco2)C2CCS(=O)(=O)C2)cc1OC (stereo unspecified)	0.1%	3.55µM*	-6.0%	-6.9%	-11.3%
CC1(C)CC2CC(C)(CN2Cc2cccc([N+](=O)[O-])c2)C1 (stereo unspecified)	-2.3%	0.0%	-0.9%	?	-2.1%
CN(C)CCCN(C(=O)c1cccs1)c1nc2cc3c(cc2s1)OCO3	-16.6%	-16.6%	0.8%	1.4%	4.7%
COc1ccccc1-c1nn2c(-c3ccco3)nnc2s1	2.7%	?	2.6%	-8.5%	-9.9%
O=C(O)CN1CCN(Cc2ccc(F)cc2Cl)C1=O	3.6%	8.91µM*	2.3%	?	-0.8%
COc1ccc(CCN(C)C(=O)COC(=O)/C=C/c2ccc(C)o2)cc1OC	/	15.8µM*	4.3%	/	?
Nc1c(N=Nc2ccc(-c3ccc(N=Nc4cc(S(=O)(=O)O)c5ccccc5c4N)cc3)cc2)cc(S(=O)(=O)O)c2ccccc12	/	/	/	-8.1%	-4.8%
Cc1ccc(-c2nnc3c4ccccc4c(C)nn23)cc1NC(=O)CN1CCOCC1	1.5%	5.3%	/	6.1%	/
C=CCNc1nc(C2(C)CC3(CC(C)(C)OC3=O)C(=O)O2)cs1 (stereo unspecified)	-5.0%	50.1µM*	-1.6%	6.1%	-10.1%
COc1cc(/C=N/NP(=S)(c2ccccc2)c2ccccc2)ccc1O	0.2%	-9.2%	13.6%	-1.0%	-9.0%
CC[n+]1c(/C=C2\C=C(C)CC(C)(C)C2)sc2ccccc21	-1.7%	14.1µM*	-14.2%	-26.8%	?
Cc1ccc(SCC(=O)N(Cc2nc(-c3ccccc3)no2)C(C)C)cc1	-2.5%	0.1%	22.1%	-1.9%	3.6%
COc1ccc(NC(=O)COc2ccc3c(c2)CCC3)cc1	3.5%	4.9%	-3.5%	-1.8%	3.6%
Cc1[nH]n(C)c(=O)c1C(=O)c1c(-c2ccccc2Cl)noc1C	5.1%	44.7µM*	2.1%	-0.8%	-8.3%
Nc1nc(SCc2nc3sc4c(c3c(=O)[nH]2)CCCC4)n[nH]1	1.1%	8.2%	8.1%	-2.8%	-5.8%
O=C(Nc1cccs1)N1CCN(c2ncccn2)CC1	-2.3%	17.8µM*	0.6%	-5.0%	7.6%
Cc1ccccc1NC(=O)CCl	-4.2%	22.4µM*	7.2%	0.6%	-1.0%
O=C(NCc1ccc2[nH]c3c(c2c1)CCCC3)N1CCOCC1	-11.7%	35.5µM*	/	?	/
SMILES	LmPK inhibitor	Sm TGR inh	RE007 growth inh	FBPA Giardia inh	Tb PYK inh
NC(=O)C1CN(S(=O)(=O)c2ccc(Cl)cc2F)c2ccccc2O1 (stereo unspecified)	0.7%	39.8µM*	-7.5%	-5.3%	-16.1%
COc1ccccc1N1CCN(c2ncc3c(n2)CCN(Cc2ccccc2C)C3)CC1	/	0.5%	/	/	2.8%
Cc1nc(=O)c(-c2ccccc2)c(C)n1-c1cccc(C(=O)O)c1	-4.0%	-26.6%	-5.8%	-5.0%	3.8%
Cc1cc(S(N)(=O)=O)ccc1N=Cc1c(O)n(-c2ccccc2)c(=O)[nH]c1=O	3.5%	/	-6.0%	4.5%	0.0%
CC1CCc2c(sc(NC(=O)Cn3nc(C(=O)O)c4ccccc4c3=O)c2C#N)C1 (stereo unspecified)	0.3%	28.2µM*	13.8%	11.2%	-9.4%
CCOC(=O)C1CCN(Cc2ccc(O)c3ncccc23)CC1	4.1%	2.82µM*	-8.3%	?	-3.7%
CC(C)(C)C(=O)[C@@H]1[C@@H]2C(=O)N(Cc3ccccc3)C(=O)[C@@H]2[C@H]2c3ccccc3C=CN12	0.7%	?	/	?	/
